In PubChem BioAssay AID743373 (National Center for Advancing Translational Sciences (NCATS), 2014):
Inconclusive results are not listed. Activity calls are given as the source filed them. The call rests on the fitted dose curve; in most records, active means well fitted inhibition curve with a large enough effect; inconclusive means small, poorly fitted or top-dose-only effect; inactive means flat fitted curve, though single readings scatter.

Target: Galactokinase (Homo sapiens) (UniProt P51570)
Sequence (P51570 whole entry, looked up): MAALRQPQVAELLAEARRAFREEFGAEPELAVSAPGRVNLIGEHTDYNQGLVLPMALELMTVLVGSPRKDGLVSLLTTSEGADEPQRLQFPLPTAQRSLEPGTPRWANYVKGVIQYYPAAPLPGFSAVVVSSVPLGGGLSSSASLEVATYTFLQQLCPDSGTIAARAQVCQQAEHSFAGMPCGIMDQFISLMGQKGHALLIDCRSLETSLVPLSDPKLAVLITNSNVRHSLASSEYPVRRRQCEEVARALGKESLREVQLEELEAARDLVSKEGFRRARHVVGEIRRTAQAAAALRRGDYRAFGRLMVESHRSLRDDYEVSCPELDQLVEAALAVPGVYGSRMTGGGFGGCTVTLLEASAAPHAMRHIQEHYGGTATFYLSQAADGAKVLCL
Assay: qHTS for Inhibitors of Human Galactokinase (GALK): Confirmation Assay for SAR round 4
Details: recombinant GALK, ADP-Glo luminescence, 1 h
Description: Inherited deficiency of galactose-1-phosphate uridyltransferase (GALT) can result in a potentially lethal disorder called Classic Galactosemia (OMIM 230400). Several lines of evidence indicate that an elevated level of galactose-1-phosphate (gal-1-p), the product of galactokinase (GALK), is a major, if not sole, pathogenic mechanism in patients with classic galactosemia. Therefore, finding inhibitors of GALK is a potential novel therapy for this inherent metabolic disease and is the long term goal of this project. Active compounds observed in the qHTS GALK assay (AID: 1868) were cherry picked and re-screened for validation. GALK (provided by Kent Lai) was assayed using ATP and D-(+)-Galactose (Sigma-Aldrich cat# G0750) as substrates. Promega ADP-Glo technology was used to detect the ADP product formed after the kinase reaction. […]
Two uL/well of ATP-buffer solution (35 uM ATP, 20mM HEPES pH8.0, 5 mM MgCl2, 60 mM NaCl, 1 mM DTT, 0.01% BSA final concentration) was dispensed into 1536-well, assay plates (Greiner, solid white medium-binding plates) with Aurora Discovery BioRAPTR Flying Reagent Dispenser (FRD; Beckton-Dickenson). […] Luminescence was detected with the ViewLux plate reader (Perkin Elmer, Waltham, MA) using a 1 sec exposure time and 2x binning.

**Q.** How did the Potency turn out when CC1=C(C(=O)Nc2nncs2)C(c2nn(C)cc2Cl)N=C(Nc2nc3ccccc3o2)N1 (configuration not stated) was run?
**A.** The Potency was 6.85 µM (active).

**Q.** Which Potency does the source give for Cn1cc(Br)c(C2N=C(Nc3nc4ccccc4o3)NC3=C2C(=O)CCC3)n1 (configuration not stated) here?
**A.** Its Potency is 4.32 µM (active).
